Common to all, as to experiment: NCI-60 one-dose screen, 48 h (100 = growth as untreated, 0 = no growth, -100 = all killed)
Test [1] deals with HCT-15 colon. The settings on record: 10 µM unless noted.
Test [2] concerns HT29 colon. The settings on record: 10 µM unless noted.
Test [3] concerns SNB-75 CNS. The settings on record: 10 µM unless noted.
Test [4] has as its system SNB-19 CNS. To be noted: 10 µM unless noted.
The test system of test [5] is U251 CNS. To be noted: 10 µM unless noted.
For test [6], the system named is PC-3 prostate. The settings on record: 10 µM unless noted.
Test [7] relates to UACC-62 melanoma. The settings on record: 10 µM unless noted.
Test [8] deals with LOX IMVI melanoma. The settings on record: 10 µM.
Test [9] relates to SK-MEL-28 melanoma. The settings on record: 10 µM unless noted.
Test [10] concerns SK-MEL-5 melanoma. To be noted: 10 µM unless noted.

The panel holds about 83,000 compounds, 20% with a hit somewhere; the sample as a whole holds those more often.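 Method: cells in 96-well plates; compound added at one concentration; 48 h incubation; percent growth measured; values under 10 scored active.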 Values without a mark were called inactive. Active and inactive are the calls of the source.

Consider `O=C1C=CC(O)=CC1=P(c1ccccc1)(c1ccccc1)c1ccccc1`, for which the growth in [1] is 96.2%; in [2] it was 103%; in [3], 84.2%; in test [4] it was 94.9%; in [5], 92.3%; in test [6], 91.6%. Also, the growth in test [7] was 83.7%; in test [8], 94.7%; in [9], 102%.
Take `S=C=Nc1ccc(N2CCOCC2)cc1`: the growth in test [1] is 90.5%; in test [2] it was 86.3%; in test [3], 66.4%; in test [4], 91.8%; in [5] it was 97.6%; in test [6], 90.1%. For the same compound, the growth in [7] was 82.1%; in test [8], 92.4%; in [9] it was 92.5%.
On to `NC(=S)N/N=C\c1nccc2c(C(F)(F)F)cccc12`, for which the growth in [1] is 28.6%; in [2], 18.5%; in [3] it was 11.6%; in [4], 30.6%; in test [5], 5.79% (active); in test [6] it was 18.6%. The growth in test [7] was -3.16% (active); in test [8], 4.01% (active); in [9], 26.6%.
Take `CCCCCCCCCCCCCCCCCC1=NCCCN1CCO`: the growth is 94% in [1]; 101% in test [2]; 105% in test [3]; 101% in test [4]; 98.2% in test [5]; 95.9% in test [6]. In addition, the growth in test [7] was 111%; in [8], 96.4%; in test [9] it was 108%.
For `Fc1ccc(NCCS)cc1`, the growth was 105% in [1]; 111% in [2]; 80.4% in test [3]; 107% in [4]; 97.9% in test [5]; 99.1% in test [6]. Also, the values for the growth in test [7], in test [8] and in test [9] were 106%, 91.7% and 103%, respectively.
With `O=C(c1ccccc1)c1ccc(O)c2ncccc12`, the growth is 25.7% in test [1]; 96.1% in [2]; 58.7% in test [3]; 38.4% in test [4]; 28.4% in test [5]; 32.2% in [6]. In addition, the growth in test [7] was 33.9%; in test [8] it was 31.4%; in test [9] it was 68%.
`Oc1ccc2ccccc2c1N=Nc1ccccn1`: the growth in [1] is 26.9%; in test [2], 20.9%; in test [3], 59.1%; in [4] it was 53.4%; in [5] it was 30.5%; in test [7] it was 29.8%. The growth in test [8] was 6.2% (active); in test [9], 40.7%.
Regarding `c1ccc2sc(SSN3CC4CCC(CC4)C3)nc2c1`, the growth in test [1] is 110%; in test [2] it was 114%; in test [4] it was 105%; in [5], 106%; in test [6] it was 100%; in test [10], 97.9%. For the same compound, the growth in test [7] is 90.5%; in [8] it was 92.1%; in [9] it was 132%.
Regarding `O=[n+]1c2ccccc2n([O-])c2cc(Cl)ccc21`, the growth in test [1] was 43.7%; in test [2] it was 74.1%; in [3] it was 50.7%; in [4], 94.2%; in test [6], 50.2%; in [7], 81%. Moreover, the growth in [9] is 99.2%.
For the compound `CCCCCCCCC(=O)OCCCC(CCC(CCC1CCCO1)OC(=O)CCCCCCCC)OC(=O)CCCCCCCC` (configuration not stated), the growth in test [1] is 103%; in test [2], 93%; in test [3] it was 93.8%; in test [5] it was 106%; in test [6], 85.1%; in test [10] it was 102%. The growth in [7] was 88.2%; in test [8], 98.6%; in test [9], 102%.
Take `COc1cc(/C=C/c2ccnc3ccccc23)cc(OC)c1OC`: the growth in test [1] was 32.5%; in test [2] it was 11.8%; in test [3], -3.85% (active); in test [5], 33.2%; in [6], 56.1%; in test [10] it was 3.09% (active). Also, the values for the growth in test [7], in [8] and in [9] were 38.2%, 26.1% and 34%, respectively.
As for `O=C(Cc1nc2cc(Cl)c(Cl)cc2nc1CC(=O)c1ccccc1)c1ccccc1`, the growth in test [1] is 69.6%; in test [2] it was 65.3%; in test [3] it was 70.4%; in test [5] it was 86.6%; in [6] it was 59.4%; in [7] it was 56.9%. Moreover, the growth in [8] is 62.2%; in [9] it was 91.1%.
`COc1ccc2c(c1)c(CC(=O)O)c(C)n2C(=O)c1ccc(Cl)cc1`: the growth in [1] was 104%; in test [2], 111%; in test [4] it was 110%; in test [5], 90.3%; in [6], 104%; in [10] it was 93.6%. Moreover, the growth is 95.5% in [7], 90.9% in [8] and 97.3% in test [9].
Consider `CCOc1ccc(Nc2nc3c(s2)C(=O)c2ccccc2C3=O)cc1`, for which the growth in test [1] is 30.4%; in [2] it was 115%; in [4], 89.9%; in [5], 78.9%; in test [6] it was 57.4%; in [10] it was 62.1%. For the same compound, the values for the growth in [7], in [8] and in test [9] were 56.6%, -5.52% (active) and 106%, respectively.
As to `COc1ccc(C(OCC2OC(n3ccc(NC(=O)c4ccccc4)nc3=O)C(O)C2O)(c2ccccc2)c2ccccc2)cc1` (configuration not stated), the growth in [1] was 20.6%; in [2] it was 8.51% (active); in test [4], 54.7%; in [5], 33.1%; in [6], 22.9%; in test [10], 24.2%. The growth in test [7] was 43.9%; in test [8], 46.6%; in [9], 55.9%.
As to `CC1C(c2ccccc2)OCCN1C(=S)Nc1ccc(S(=O)(=O)N2CCCCC2)cc1` (configuration not stated), the growth in test [1] was 97.2%; in test [2] it was 87.5%; in test [4] it was 102%; in test [5], 93%; in [6] it was 97.7%; in test [10], 88.7%. Besides, the values for the growth in test [7], in test [8] and in test [9] were 88.9%, 58.9% and 108%, respectively.
Regarding `Nc1nc(-c2ccccc2)nc(N)c1N=O`, the growth in test [1] was 53.6%; in test [2], 14.5%; in [4] it was 88.7%; in test [5], 52.4%; in test [6], 79.9%; in test [10], 100%. Also, the growth in test [7] was 71.8%; in [8], 66.7%; in test [9], 75.3%.
Regarding `CCCCCCCCCCCCNCCCc1ccccc1`, the growth is 23.9% in [1]; 7.89% (active) in test [2]; 64.7% in [3]; 92.2% in test [4]; 78.9% in test [6]; 57.2% in [7]. Further, in [9], the growth was 73.4%.
For the compound `[Cl-].[Rh+3].c1ccc(-c2ccnc3c2ccc2c(-c4ccccc4)ccnc23)cc1.c1ccc(-c2ccnc3c2ccc2c(-c4ccccc4)ccnc23)cc1.c1ccc(-c2ccnc3c2ccc2c(-c4ccccc4)ccnc23)cc1`, the growth was 106% in [1]; 99% in [2]; 57.5% in [4]; 30.8% in [5]; 75.5% in test [6]; -38.1% (active) in [10]. Also, the growth is 97.7% in [7] and 88.7% in test [8].
Regarding `CCCCCCCCCCCC[S+](C)CC(=O)[O-]` (configuration not stated), the growth in test [1] is 84.6%; in [2] it was 44.7%; in [3] it was 29.7%; in [5] it was 43.7%; in test [6], 25%; in test [10], -62.3% (active). The results for the growth in test [7], in [8] and in test [9] were 31.8%, 32.9% and 62.9%, respectively.
For the compound `CCCCCCN(CCCCCC)CCCNc1nccc2ccccc12`, the growth in test [1] was 17%; in [2], -11.6% (active); in [4] it was 20.3%; in test [5], 9.66% (active); in [6] it was 20.4%; in test [10], -91.3% (active). The growth in test [7] was 21.8%; in test [8], -39.3% (active); in test [9] it was 13.1%.
For the compound `CN(C)CC(C)(CN(C)C)C(=O)/C=C/c1c(Cl)cccc1Cl`, the growth was -65.6% (active) in test [1]; 12.2% in test [2]; 64.5% in [3]; 40.4% in test [5]; 46.2% in test [6]; 56.3% in test [10]. In addition, the growth was 20.1% in test [7], -100% (active) in test [8] and 4.32% (active) in test [9].
As for `O=C(c1ccccc1)N(CCCl)C(=O)N(CCCl)C(=O)c1ccccc1`, the growth in test [1] was 99.4%; in test [2] it was 97.4%; in test [4], 90.5%; in [5], 102%; in [6], 88.5%; in [10], 96.2%. In addition, the growth in [7] was 93.8%; in test [8] it was 88.2%; in test [9] it was 106%.
For `Nc1ccc(Oc2ccccc2)c(Cl)c1`, the growth in test [1] was 92.6%; in test [2], 104%; in test [4], 102%; in test [5], 84.1%; in test [6], 100%; in test [10], 95.6%. For the same compound, the growth in [7] is 107%; in test [8] it was 103%; in test [9], 106%.
`Nc1nc2ncc(CNc3ccc(C(=O)NC(CCC(=O)NC(CCC(=O)NC(CCC(=O)NC(CCC(=O)NC(CCC(=O)O)C(=O)O)C(=O)O)C(=O)O)C(=O)O)C(=O)O)cc3)nc2c(=O)[nH]1` (configuration not stated): the growth in test [1] is 103%; in test [2] it was 107%; in test [3], 107%; in test [5], 110%; in test [6], 100%; in [10], 94.7%. Besides, the growth in test [7] is 94.5%; in [8], 100%; in [9] it was 110%.
For `O=C(Cc1nc2cc(Cl)c(Cl)cc2nc1CC(=O)c1cccnc1)c1cccnc1`, the growth is 57.2% in test [1]; 71.6% in test [2]; 88.4% in test [3]; 89.3% in test [5]; 70.2% in test [6]; 81.7% in [10]. In addition, the growth was 71.4% in test [7], 65.4% in test [8] and 87.1% in test [9].
As to `O=C(C[P+](c1ccccc1)(c1ccccc1)c1ccccc1)c1ccccc1`, the growth in test [1] is 97.5%; in [2] it was 87.4%; in test [4], 94.4%; in [5], 96.7%; in [6], 74.7%; in test [10], 104%. In addition, the results for the growth in [7], in [8] and in test [9] were 79.5%, 70.6% and 109%, respectively.
Consider `Cn1ccc(=Nc2ccc(NC(=O)c3ccc(N=c4ccn(C)c5ccc([N+](=O)[O-])cc45)cc3)cc2)cc1`, for which the growth in [1] was 98.2%; in test [2], 73%; in test [4], -5.19% (active); in [5], -17.5% (active); in test [6], 44%; in test [10], 89.8%. Further, the growth in test [7] is 70.1%; in [8], 56.2%; in [9], 87.3%.
Consider `O=C1C=C(Cl)C(=O)c2ccccc21`, for which the growth is 98.9% in test [1]; 119% in test [2]; 71.4% in test [3]; 97.4% in test [4]; 81.7% in test [6]; 98.2% in test [7]. Moreover, in test [9], the growth was 116%.
